Screening results from PubChem.
Mtb hypoxia inh: PubChem AID 1159583; M. tuberculosis hypoxia-regulated fluorescent reporter, fluorescence; fluorescence inhibition, % (concentration not given with the values); hit rate 0.1% among 300,000; in the data active = fluorescence inhibition mostly above about 23%, no sharp cut-off; inactive = mostly below about 17%
ugtP null kill: growth inhibition of ugtP-null S. aureus, primary screen, RN4220 ugtP deletion, OD600; hit rate 0.54% among 330,000; growth inhibition, % (test concentration not listed); AID 1259309, 2017; 16 h; in the data active = growth inhibition above about 68%
Sa RN4220 lethal: growth inhibition of S. aureus RN4220, primary screen, OD600; 16 h; inhibition, % (test concentration not listed); hit rate 0.33% among 330,000; AID 1259311, 2017; in the data active = inhibition above about 85%
A number is an active result; 0 = inactive; - = no result shown; + = active, no number; ! = repeats disagree. Hits are enriched below; roughly 0.68% of the tested compounds scored in any of these assays.

SMILES	Mtb hypoxia inh	ugtP null kill	Sa RN4220 lethal
CC1(C)OC2OC(C(O)CON3C(=O)c4ccccc4C3=O)C(O)C2O1 (stereo not given)	0	0	0
Cc1occc1C(=O)NN=C/C(Br)=C\c1ccccc1	0	0	0
CN(C)CCCOC1C(C(O)CO)OC2OC(C)(C)OC21 (stereo not given)	0	0	0
Cc1ccc(C(=O)Nc2ccc(Br)c(C(F)(F)F)c2)cc1	0	91	0
CCCN1CCC(=O)N(C(COc2ccccc2)Cc2ccccc2)CC1 (stereo not given)	0	0	0
O=C(CCCOc1ccccc1)Nc1cccc(S(=O)(=O)N2CCOCC2)c1	0	0	0
O=C(CSc1nccc(-c2cccs2)n1)Nc1cccc(Cl)c1	0	0	0
NC(=O)NN=Cc1cc(Br)ccc1OC(=O)c1ccccc1	0	0	0
CC1CCC(C(C)C)C(OC(=O)COC(=O)c2ccc(N)cc2)C1 (stereo not given)	0	0	0
Cc1nnc(NCc2ccncc2)c2ccccc12	0	0	0
COc1ccccc1/C=C/C=NNC(=O)CC1C(=O)NN=C1C (stereo not given)	0	0	0
COc1cc(/C=C2\SC(N)=NC2=O)ccc1OCC(=O)Nc1ccc(C)cc1	53	0	0
COc1ccc(/C=C2\SC(c3ccc(C)cc3)=NC2=O)cc1OC	0	0	0
CC(=O)c1ccc(C2C[C@]34CN(Cc5cccc(C(F)(F)F)c5)S(=O)(=O)C3CC2O4)cc1 (stereo not given in full)	0	0	0
Cc1ccc(S(=O)(=O)NC(=O)c2cc(C)n(C3CC3)c2C)cc1	0	0	0
COC(=O)[C@@]12CCCN1C(c1ccc(-c3cccc(Cl)c3)cc1)C1C(=O)N(C)C(=O)C12 (stereo not given in full)	0	0	0
C=CCC(CC(=O)N(CCO)Cc1ccccc1)C(=O)NC(C)COC(=O)C(CC=C)CC(=O)OC(C)(C)C (stereo not given)	0	0	0
CCCCn1c(=O)[nH]c(=O)c2c1nc(-c1ccc(-c3ccc(F)cc3)o1)n2C	37	0	0
COc1ccc(C(=O)NNC(=S)NC(=O)c2ccc(F)cc2)cc1Br	0	84.7	0
CCOC(=O)c1c(C)oc2c1c(C(c1ccccc1)N1CCOCC1)c(O)c1ccccc12 (stereo not given)	0	89.2	0
N#CC(C#N)=C1C=CC=CN1/C(=C\c1ccco1)C(=O)c1ccc(Cl)cc1	0	89	0
Cc1nn(-c2nc3ccccc3[nH]2)c(N)c1-c1ccc(Cl)cc1	0	95	0
CCCn1c(C(=O)OC)cc2c1ccn2-c1ccc(F)cc1	0	96.8	0
CC(CC1CC(C)OC1=O)=NNC(N)=S (stereo not given)	0	0	0
CC1CCC(C(C)C)C(OC(=O)COC(=O)c2cccn2C)C1 (stereo not given)	-	0	0
SMILES	Mtb hypoxia inh	ugtP null kill	Sa RN4220 lethal
Cc1nn(-c2nc3ccccc3[nH]2)c(=O)c2ccccc12	0	0	0
Cc1cccc(C=CC(=O)c2ccc([N+](=O)[O-])o2)c1	-	100.4	100.7
CCCCCCC(N)CC(=O)O (stereo not given)	0	0	0
Cn1c(COc2ccc(Cl)cc2)nnc1SCC(=O)NC1CC1	34.3	0	0
O=[N+]([O-])c1ccccc1S(=O)(=O)Nc1ccc(S(=O)(=O)Nc2nccs2)cc1	66	95	0
CCn1nc(C(=O)Nc2cccc(S(=O)(=O)N3CCCC3)c2)c2ccccc2c1=O	23	0	0
COc1ccc(C2CC(=O)C=C(c3ccccc3Oc3ccccc3)C2)cc1 (stereo not given)	0	0	0
O=Nc1c(-c2c(O)[nH]c3cc(Br)ccc23)[nH]c2ccccc12	0	100	100
CN(C)CCOc1ccc(-c2c(-c3ccccc3)sc3ccccc23)cc1	51	100	100
O=[N+]([O-])c1ccc(C=NNc2nc(NCc3ccccc3)nc(N3CCOCC3)n2)cc1	0	0	0
Cc1cc(Cl)ccc1C1=CC(=O)CC(c2ccc(F)cc2)C1 (stereo not given)	0	0	0
CC1C=C(C(=O)NCc2nc3ccccc3[nH]2)OC(OCc2ccc(CO)cc2)C1 (stereo not given)	0	0	0
COC(=O)C1=C(C)N(CC2CCCO2)C(=O)/C1=C\c1ccc(O)cc1 (stereo not given)	-	0	0
Cc1[nH]c2ccccc2c1/C=C/c1nc2ccccc2c(=O)n1-c1ccc([N+](=O)[O-])cc1	0	0	0
O=[N+]([O-])OC1COC2C(O[N+](=O)[O-])COC12 (stereo not given)	0	0	0
C=C(C)CSc1nc2sc3c(c2c(=O)n1C1CCCCC1)CCN(C)C3	0	+	0
O=C(c1ccccc1)c1coc2c1C(=O)c1ccccc1C2=O	0	0	0
NC1=C(Cl)C(=O)c2ccc(S(N)(=O)=O)cc2C1=O	-	98	99
CN(C)c1ccc(S(=O)(=O)N2CCCCC2)cc1NC(=O)CCNC(=O)c1ccccc1Cl	23.5	0	0
Nc1nonc1-n1nnc(C(=O)NN=Cc2ccccc2)c1CSc1ccccc1	0	0	0
Cc1ccc(S(=O)(=O)N2CCN(c3ncnc4scc(-c5ccc(F)cc5)c34)CC2)cc1	0	99	98
CC(=NOCC(=O)O)c1ccc(Cl)cc1	0	0	0
Oc1ccccc1C=NNC(=S)Nc1ccc(F)cc1	0	0	0
CCC1OC(=O)C(C)C(OC2C[C@@](C)(OC)C(O)C(C)O2)C(C)C(OC2OC(C)CC(N(C)C)C2O)[C@](C)(OC)CC(C)C(=O)C(C)C(O)[C@]1(C)O (stereo not given in full)	-	100	101
Cc1cc(C(C)(C)C)ccc1OCC(=O)NN=Cc1c(C)n(C)n(-c2ccccc2)c1=O	0	0	0
SMILES	Mtb hypoxia inh	ugtP null kill	Sa RN4220 lethal
CCN1C(N(C)CCc2cccs2)=NC(c2ccccc2)C(C(=O)OC)=C1C (stereo not given)	0	0	0
COC(=O)c1ccccc1NC(=O)c1ccccc1OC	-	0	0
Cc1ccc(NS(=O)(=O)c2ccc(Cl)s2)nc1	0	0	0
COc1ccc(-c2csc(NC(=O)c3ccccc3F)n2)cc1	0	0	0
CN1CCCN(c2ncnc3scc(-c4ccc(F)cc4)c23)CC1	0	0	0
COc1ccc(-c2sc3ccc(N4CCOCC4)cc3c2-c2ccc(O)cc2)cc1	0	0	0
N#CC(C#N)=C1C=CC=CN1/C(=C\c1ccco1)C(=O)c1ccc(-c2ccccc2)cc1	0	0	0
Clc1nc2ccccc2nc1-c1ccccc1	0	0	0
Cc1c(Cl)ccc2c(C(O)CBr)cc(-c3ccccc3)nc12 (stereo not given)	0	96.2	0
Cc1ccccc1OCc1n(CC(=O)OC2CC(C)CCC2C(C)C)c2ccccc2[n+]1C (stereo not given)	-	101	100
CCCn1c(=O)c(C(=O)NNS(=O)(=O)c2ccc(NC(=O)OC)cc2)c(O)c2ccccc21	0	97.3	96.5
Cc1cc2c(cc1C)CSC(c1ccccc1O)SC2	0	0	0
Nc1c(Cl)cc(C2=NCCn3c2c2ccc([N+](=O)[O-])cc2[n+]3[O-])cc1Cl	45	0	0
CC1(C)SC2C(NC(=O)C(N)c3ccc(O)cc3)C(=O)N2C1C(=O)O (stereo not given)	0	0	0
ON=Cc1cccc[n+]1CCCCCC[n+]1ccccc1C=NO	0	0	0
